Most compounds without a hit are left out; they make up all but 1.7% or so of the library.
Mtb bLac sens: beta-lactam sensitization of Mtb H37Rv; 0.27% of 330,000 active; inhibition, % at 25 µM; AID 434955; M. tuberculosis H37Rv growth with meropenem, percent inhibition; call rule not given here;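 further: growth measured after seven days incubation then overnight dye step; 0% = bacteria only wells and 100% = bacteria with antibiotic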
PfHsp40 rescue: rescue of PfHsp40-mediated yeast toxicity; S. cerevisiae expressing PfHsp40, growth rescue, ATP luminescence; AID 504582; 0.68% of 340,000 active; growth rescue, % at 12.5 µM; in the data active means growth rescue above about 28%, passing the limit was not always enough;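 further: yeast W303a lacking pdr1 and pdr3 grown in galactose medium; growth measured after three days at 30 °C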
Mtb hypoxia inh: reduces hypoxia-regulated biosensor signal in M. tuberculosis | M. tuberculosis hypoxia-regulated fluorescent reporter, fluorescence | fluorescence inhibition, % (test concentration not listed) | 0.1% of 300,000 active | AID 1159583; in the data active means fluorescence inhibition mostly above about 23%, no sharp cut-off; inactive means mostly below about 17%
RecA intein inh: blocks M. tuberculosis RecA intein splicing; P9WHJ3; 0.75% of 290,000 active; cell-free RecA intein splicing, fluorescence; inhibition, % (no concentration beside the values); in the data active means inhibition above about 30%;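 further: 0% = vehicle wells and 100% = reference inhibitor control wells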
Target sequence (P9WHJ3 whole entry, looked up): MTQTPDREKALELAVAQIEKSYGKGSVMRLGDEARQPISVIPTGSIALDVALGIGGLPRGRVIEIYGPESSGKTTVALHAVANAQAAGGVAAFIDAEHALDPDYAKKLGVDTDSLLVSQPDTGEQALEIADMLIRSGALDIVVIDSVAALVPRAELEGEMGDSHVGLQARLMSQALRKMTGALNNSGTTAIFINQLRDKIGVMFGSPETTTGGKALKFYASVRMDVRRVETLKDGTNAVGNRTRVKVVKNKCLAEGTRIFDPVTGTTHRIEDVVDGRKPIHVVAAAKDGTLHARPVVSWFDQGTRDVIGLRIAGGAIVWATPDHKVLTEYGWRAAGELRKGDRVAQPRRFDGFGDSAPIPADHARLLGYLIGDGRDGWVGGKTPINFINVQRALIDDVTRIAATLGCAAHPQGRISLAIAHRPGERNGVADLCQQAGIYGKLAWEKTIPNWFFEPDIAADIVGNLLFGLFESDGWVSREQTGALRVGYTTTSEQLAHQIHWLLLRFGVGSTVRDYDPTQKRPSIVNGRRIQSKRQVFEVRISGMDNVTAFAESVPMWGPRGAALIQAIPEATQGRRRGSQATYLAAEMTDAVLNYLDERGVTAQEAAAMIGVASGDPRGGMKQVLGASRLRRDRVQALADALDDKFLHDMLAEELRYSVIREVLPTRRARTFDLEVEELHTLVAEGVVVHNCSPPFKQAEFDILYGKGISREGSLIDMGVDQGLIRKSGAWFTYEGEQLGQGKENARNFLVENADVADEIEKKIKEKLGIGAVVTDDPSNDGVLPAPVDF
CCHF vOTU inh: blocks the CCHF virus ovarian tumor domain protease; AID 651958; 0.55% of 370,000 active; inhibition, % at 11.5 µM; CCHFV vOTU protease, Pep-AMC fluorescence; in the data active means inhibition above about 30%; further: 0% = vehicle wells with enzyme and 100% = no enzyme wells
* hit, by the source's call; . = no result given.

SMILES | Mtb bLac sens | PfHsp40 rescue | Mtb hypoxia inh | RecA intein inh | CCHF vOTU inh
O=C1CS(=O)(=O)N(Cc2cccc(F)c2)c2ccc(Br)cc21 | -1 | 1 | 11 | . | 0
OC1=C(O)c2nc3cc(F)ccc3nc21 | 3 | 1 | 9 | -8 | -10
COCCCNC(=S)NC1CC2CCC(C1)N2Cc1ccccc1 (stereo unspecified) | -6 | 35* | 6 | 1 | -5
CC(NC(=O)COC(=O)C1CCN(c2ccc(C(F)(F)F)cn2)CC1)c1ccccc1 (stereo unspecified) | . | . | . | . | 18
Cc1ccc(OCC(=O)N/N=C\c2c(C)[nH]n(-c3ccccc3)c2=O)c([N+](=O)[O-])c1 | 55 | 155* | . | . | -6
O=C(O)c1ccc(-n2ccnc2)c([N+](=O)[O-])c1 | -2 | -1 | 8 | -15 | -7
CC1CN(C(C)CO)C(=O)c2cccc(NS(=O)(=O)c3cn(C)cn3)c2OC1CN(C)C(=O)NC1CCCCC1 (stereo unspecified) | . | . | 8 | . | .
Cc1[nH]n(-c2ccccc2)c(=O)c1/C=N/N1CCOCC1 | -3 | 0 | . | 46* | -6
OCC12COC(c3ccccc3)N1C(c1ccccc1)OC2 (stereo unspecified) | 15 | -1 | 3 | -1 | 1
O=C(Cn1ccc(C(F)(F)F)n1)NN=Cc1ccc(N2CCOCC2)cc1 | . | . | -2 | . | .
CC(C)(C)n1nc(Cc2cccc3ccccc23)c2c(N)ncnc21 | 10 | 552* | 4 | 1 | -3
O=C1c2ccccc2NC(c2ccc(-c3cccc([N+](=O)[O-])c3)o2)N1O (stereo unspecified) | -2 | 233* | -11 | -6 | -4
c1ccc(CSc2ccc(-c3ccccn3)nn2)cc1 | 100 | 112* | 13 | 1 | -10
CSc1ccccc1OCc1cc(C(=O)N2CCN(C)C(c3ccccc3)C2)no1 (stereo unspecified) | 16 | 78* | -9 | 1 | -2
Cc1cc(Cl)ccc1OCc1n[nH]c(=S)n1C1CCCCC1 | 2 | 80* | 11 | 16 | 17
CCOC(=O)C1=C(Cc2ccc(F)cc2)C(=O)c2ccccc2C1=O | 23 | -1 | 3 | 8 | 71*
C/C(CC(=O)Nc1ccccn1)=N\NC(=O)c1ccccc1O | -2 | 234* | . | 0 | -19
CC1CCC2[C@@H](C)C(=O)OC3O[C@]4(C)CCC1C32OO4 (stereo partly specified) | 2 | 110* | 84* | -1 | -8
Cc1ccc(O)c(-c2cc(-c3ccccc3C)[nH]n2)c1 | . | 322* | . | 17 | 16
COCc1cc(C)nc(OCC(=O)NN=Cc2ccc(-c3cc([N+](=O)[O-])ccc3C)o2)c1C#N | . | . | 11 | . | .
C(=N\NC1=Nc2cccc3cccc1c23)/c1ccccn1 | . | 327* | . | -7 | 7
CC(C)CN=c1cc(-c2ccccc2)oc2ccc(Cl)cc12 | 37 | 4 | 42* | . | 3
CCC(=O)N1CC2(c3ccccc3)CN(C(=O)CC)CC(c3ccccc3)(C1)C2=O | -7 | 1 | 8 | 0 | -6
C#CCOCCOCCOCCNc1nc(N2CCOCC2)nc(N2CCN(C(=O)C(CCC(=O)O)n3cc(C(N)Cc4ccc(O)cc4)nn3)CC2)n1 (stereo unspecified) | . | . | -3 | . | .
Cc1cccc(C(=O)NC(=S)NNC(=O)c2ccccc2Cl)c1 | 97 | 64* | -4 | 7 | -6
SMILES | Mtb bLac sens | PfHsp40 rescue | Mtb hypoxia inh | RecA intein inh | CCHF vOTU inh
Cc1ccc(CNC(=O)CCn2cc(-c3ccc(C)cc3)nc2CCN)cc1 | -7 | 40* | . | . | -8
Cc1ccc(-c2nnc(SCC(=O)NN=Cc3ccccc3C(=O)O)n2-c2ccc(C)cc2)cc1 | . | . | -13 | . | .
C(=Nn1cnnc1)c1ccc(OCc2ccccc2)cc1 | . | . | 9 | . | .
O=C(c1ccco1)N1CCN(c2nc(C3CC3)nc3sc4c(c23)CCCC4)CC1 | 99 | 1 | 4 | 38* | .
O=c1cc(-c2ccccc2)oc2cc(O)c(O)c(O)c12 | 2 | 141* | . | . | 0
CC(=O)[C@@]1(O)CCC2C3CC(C)C4=CC(=O)CC[C@]4(C)C3CC[C@@]21C (stereo partly specified) | . | . | 3 | . | .
COCCCNc1oc(-c2ccccc2OC)nc1C#N | . | 1 | 7 | -1 | -111
Cc1no[n+]([O-])c1COc1cccc(C=NNc2nncn2N)c1 | . | . | 14 | . | .
Oc1c(Cl)cccc1Cc1cc(Cl)cc(Cl)c1O | . | 406* | 12 | . | 23
O=C(Nc1nnc(S(=O)(=O)Cc2ccc(F)cc2)s1)c1ccccc1F | -6 | 45* | 4 | -1 | 11
COC(=O)CC1=NN(c2ccc(OC)cc2)C(=O)C1 | 1 | 0 | -6 | 72* | -2
CC1=NN(c2ccccc2)C(=O)/C1=C\c1ccc(Br)s1 | 6 | 1 | 3 | 14 | 18
O=C(CSc1ccc(-c2ccccn2)nn1)c1ccccc1 | 98 | 401* | 10 | -6 | -1
Oc1cc(O)c2c(c1)O[C@H](c1ccc(O)c(O)c1)[C@@H](O)C2 | 1 | -1 | . | 59* | 1
COc1cc(C=NNC(=O)CCn2c3ccccc3c3ccccc32)cc(OC)c1OC | . | . | 9 | . | .
NC1=NCC(Cc2ccccc2)N1CCc1cccc(F)c1 (stereo unspecified) | . | . | 17 | . | .
CCC(C)C(C(=O)N1CCNCC1)n1cc(CCC(=O)O)nn1 (stereo unspecified) | . | . | -5 | . | .
O=c1[nH]n2c(=O)c3c([nH]c2c1N=Nc1cccc(Cl)c1)CCC3 | 58 | 1 | 16 | 8 | 23
CCOc1cc(C=NNC(=O)c2ccc(CN3CCOCC3)cc2)ccc1OCc1ccccc1 | . | . | 3 | . | .
COc1ccc(NS(=O)(=O)c2ccc(O)c(NC(=O)c3ccc(S(=O)(=O)N4CCCCCC4)cc3)c2)cc1 | -2 | 1 | 1 | 0 | 1
O=C(NN=Cc1ccc(OCC(=O)N2CCCC2)cc1)C(=O)NC1CC1 | . | . | -3 | . | .
O=C1CCCN1CCCNCCCn1cnc2c(OCc3ccccc3)ncnc21 | . | 1 | . | . | -6
O=Cc1[nH]c2ccccc2c1N(C(=O)CCl)c1ccc([N+](=O)[O-])cc1 | -2 | 7 | . | 1 | 10
O=C1C2C3C=CC(C3)C2C(=O)N1CCCCN1C(=O)C2C3C=CC(C3)C2C1=O (stereo unspecified) | 9 | -1 | -2 | -1 | 12
COC(=O)C1=C(c2ccc(-c3ccccc3)c(F)c2)C[C@@H]2CC[C@H]1N2C(=O)N1CCCCC1 | 8 | 18 | . | . | 22
SMILES | Mtb bLac sens | PfHsp40 rescue | Mtb hypoxia inh | RecA intein inh | CCHF vOTU inh
OCC12CO[C@@H]3c4ccccc4[C@H](OC1)N32 (stereo partly specified) | -6 | 45* | . | -1 | 18
COc1cccc(CNC(=O)CSc2ccc(-c3ccccn3)nn2)c1 | -5 | 357* | 7 | -1 | -12
CCOc1cc(S(=O)(=O)NC2CCCCC2)ccc1F | -7 | 89* | 16 | 0 | -8
O=C(c1cccc(C(=O)N2CCN(c3ncccn3)CC2)c1)N1CCN(c2ncccn2)CC1 | -9 | -1 | 1 | -4 | -8
Cc1cc(NN=Cc2ccccc2O)c2ccccc2n1 | . | . | 72* | . | .
CCC(=O)Nc1cccc(C2=NOC3(C2)CC(C(N)=O)N(C(=O)c2ccc(OC)cc2)C3)c1 (stereo unspecified) | . | . | -10 | . | .
CCCCC(=O)NC(c1ccc(N(C)C)cc1)c1ccc2cccnc2c1O (stereo unspecified) | 0 | 509* | . | . | -4
Nc1ccc(Oc2ncccn2)cc1 | 4 | -1 | 0 | 51* | 20
NC(CSc1nc(-c2ccccc2)c(-c2ccccc2)o1)=NO | . | . | 5 | . | .
